Test results reported in paper PMC4336329 (PLoS ONE, 2015).
The campaign covered roughly 310,000 compounds. About 14,000 (4.5%) showed an effect of 50% or more. The effect is printed as a negative number. This is one part of a sample in which strong results are shown more often than they occur.

Biological target: human ether-à-go-go-related gene (hERG) potassium channel (human, UniProt Q12809)
Test: primary screen, population patch clamp on CHO cells stably expressing hERG; higher = less effect of the substance
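Further: peak tail current of the secondary pulse compared with the same well before compound.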

Chain of human ether-à-go-go-related gene (hERG) potassium channel (Q12809 whole entry, looked up): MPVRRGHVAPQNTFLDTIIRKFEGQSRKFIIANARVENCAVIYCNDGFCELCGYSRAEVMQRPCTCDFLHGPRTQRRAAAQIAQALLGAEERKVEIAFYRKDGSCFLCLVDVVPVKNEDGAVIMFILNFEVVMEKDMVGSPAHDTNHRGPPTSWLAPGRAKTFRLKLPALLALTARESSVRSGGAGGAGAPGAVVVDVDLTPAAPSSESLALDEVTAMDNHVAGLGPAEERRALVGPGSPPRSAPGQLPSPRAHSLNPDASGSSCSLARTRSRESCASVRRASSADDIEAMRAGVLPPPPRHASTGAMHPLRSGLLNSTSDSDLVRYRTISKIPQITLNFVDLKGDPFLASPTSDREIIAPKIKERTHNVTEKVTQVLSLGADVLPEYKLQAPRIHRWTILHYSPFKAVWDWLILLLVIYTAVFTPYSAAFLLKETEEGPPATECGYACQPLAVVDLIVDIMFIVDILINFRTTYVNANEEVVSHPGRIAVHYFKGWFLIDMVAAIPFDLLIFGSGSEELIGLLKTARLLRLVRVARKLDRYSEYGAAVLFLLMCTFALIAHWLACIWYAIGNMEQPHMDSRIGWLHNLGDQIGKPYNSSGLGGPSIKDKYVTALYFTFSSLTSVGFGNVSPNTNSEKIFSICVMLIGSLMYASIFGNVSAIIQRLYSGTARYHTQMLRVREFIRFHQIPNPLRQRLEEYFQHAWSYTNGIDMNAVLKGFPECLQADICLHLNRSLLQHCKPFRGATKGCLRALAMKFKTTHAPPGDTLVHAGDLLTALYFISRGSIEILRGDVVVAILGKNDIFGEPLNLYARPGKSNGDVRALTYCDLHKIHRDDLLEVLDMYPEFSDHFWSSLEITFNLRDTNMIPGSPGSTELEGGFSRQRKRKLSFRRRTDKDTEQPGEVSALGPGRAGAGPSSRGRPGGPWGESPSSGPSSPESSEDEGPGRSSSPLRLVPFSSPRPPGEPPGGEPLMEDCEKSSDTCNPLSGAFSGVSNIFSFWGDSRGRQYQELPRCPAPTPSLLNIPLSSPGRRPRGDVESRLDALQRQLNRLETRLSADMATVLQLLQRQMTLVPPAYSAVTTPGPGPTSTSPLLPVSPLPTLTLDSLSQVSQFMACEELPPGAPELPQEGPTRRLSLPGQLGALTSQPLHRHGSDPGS

Structure (SMILES) | hERG current change (%, negative = inhibition) at 10uM [%]
COCCNC(C(=O)Nc1ccc(C)cc1[N+](=O)[O-])c1ccccc1 (centres unmarked) | -6.29
Cc1c(-c2ccccc2)oc2c(C(=O)N3CCN(c4ccccc4F)CC3)cccc2c1=O | -8.63
O=C(O)CC(NC(=O)C(c1ccccc1)c1ccccc1)c1cccc([N+](=O)[O-])c1 (centres unmarked) | 2.05
CC1CN(S(=O)(=O)c2cccc(C(=O)N(CCc3ccccc3)Cc3ccccc3)c2)CC(C)O1 (centres unmarked) | -7
CCCCNCCOCCSc1ccc(Cl)cc1.O=C(O)C(=O)O | -43.5
CCCn1cnc2cc(NCc3ccc(Br)cc3)ccc21 | -73.9
CC1CC(C)CN(c2nc(NCc3ccco3)nc(N)c2[N+](=O)[O-])C1 (centres unmarked) | -27.4
CC(C)CCN1CCN(Cc2ccc(C(F)(F)F)cc2)CC1CCO (centres unmarked) | -58.1
C=CCNC(=O)NC(=O)CN1C(=O)NC(c2ccccc2)(c2ccccc2)C1=O | -69.5
CCCCCCCNC1=CC(=O)CC(c2ccccc2)C1 (centres unmarked) | -81.3
COC(=O)c1ccc(-c2nc(CN3CCN(Cc4cccc(C)c4)CC3)c(C)o2)cc1 | -25.3
C=CCOC(=O)C1=C(C)NC(C)=C(C(=O)OCC=C)C1c1ccc(C)o1 | -27.4
CCOC(=O)C(C)Sc1nc2c(c(=O)[nH]c(=O)n2C)n1C/C=C(/C)Cl (centres unmarked) | -72.8
COc1ccc(CN2CCC(n3nccc3NC(=O)C3CC3)CC2)c(Cl)c1OC | -39.2
COc1ccc(NC(=O)C2CCCN2S(=O)(=O)c2cccc3cccnc23)c(OC)c1 (centres unmarked) | -6.73
COc1ccc(NC(=O)CCNS(=O)(=O)c2cc(Br)cnc2N)c(OC)c1 | 8.51
CCn1c(COc2ccc(OC)cc2)nc2ccccc21 | -19.8
CCOC(=O)N1CCC(NC(=O)c2cn(-c3ccc(OC)cc3)c(=O)c3ccccc23)CC1 | -6.75
O=C(C(NS(=O)(=O)c1cccc2nsnc12)c1ccccc1)N1CCN(c2ccccc2)CC1 (centres unmarked) | -71.4
Cn1c(=O)c2c(nc(CN3CCN(C(=O)c4ccco4)CC3)n2CC(N)=O)n(C)c1=O | 24.4
O=C(NCc1ccccc1)c1c(O)c2ccccc2[nH]c1=O | 15.4
O=C(O)c1ccc(N2C(=O)CC(SC(=NCc3ccc4c(c3)OCO4)Nc3ccccc3)C2=O)cc1 (centres unmarked) | 13.9

Structure (SMILES) | hERG current change (%, negative = inhibition) at 10uM [%]
Cc1ccc(Cl)cc1N1CCN(C(=O)c2noc(C)c2[N+](=O)[O-])CC1 | 1.15
COc1ccc(C(CNC(=O)c2cccc(NS(=O)(=O)c3ccccc3)c2)N(C)C)cc1 (centres unmarked) | -46.4
Cc1cccn2c(=O)c3cc(C(=O)NCCc4ccccc4)c(=N)n(CCCn4ccnc4)c3nc12 | -74.4
Cc1cc(C)cc(NC(=O)[C@H](NC(=O)[C@@H]2Cc3ccccc3CN2)c2ccccc2)c1 | -0.0454
COc1ccc(CCN(C)C(=S)Nc2cccc(C)c2)cc1OC | 5.19
COc1cc(OC)c2cc[nH]c2c1 | 27.3
COc1cccc(CNC(=O)C2CCN(S(=O)(=O)N3CCC(C)CC3)CC2)c1 | -3.44
Cc1cc2oc(=O)cc(CN3CCCCC3C)c2cc1Cl (centres unmarked) | -0.834
CCc1ccc(OC(=O)c2cccnc2)cc1 | 21.6
COc1ccc2cc1Oc1ccc(cc1)C[C@H]1c3cc(c(OC)cc3CCN1C)Oc1c(OC)c(OC)cc3c1[C@@H](C2)N(C)CC3 | -57.4
CCCCn1c(SCc2cccnc2)nc2c1c(=O)n(C)c(=O)n2C | -28
O=C(NCc1ccc(F)cc1)N[C@@H](Cc1ccccc1)C(=O)O | 7.44
Cn1ncc(Cl)c1C(=O)N/N=C/c1cccc(OC2CSC2)c1 | 8.77
CC(=O)c1ccc(-c2nc3ccccc3n2C)o1 | 12.7
CCCC1(c2ccccc2)NC(=O)N(CC(=O)N(C)Cc2c(F)cccc2Cl)C1=O (centres unmarked) | -2.69
COc1ccccc1N1CCN(C2CCN(C(=O)c3cccs3)CC2)CC1 | -38.2
O=S(=O)(c1ccc(Br)cc1Cl)N1CC[NH+](CCO)CC1.[Cl-] | 3.35
CN(C)c1nc(N2CCN(c3ccccc3)CC2)c(C#N)c(=O)o1 | -16.9
CN(CCc1ccccn1)C(=O)CCC1CCCN(C(=O)NC2CCCCC2)C1 (centres unmarked) | 17.4
CC(=O)[C@@H]1[C@@H](C)N(Cc2ccccc2)C(=O)N[C@H]1c1cccc(C(F)(F)F)c1 | 5.55
COc1cc(/C=C/C(=O)OCC(=O)Nc2cc(C(F)(F)F)ccc2N2CCOCC2)ccc1O | -0.592
CSc1nnc(SCC#N)s1 | 8.95

Structure (SMILES) | hERG current change (%, negative = inhibition) at 10uM [%]
O=c1[nH]cnc2c1c(-c1ccccc1)cn2-c1ccccc1 | 12.1
O=C(CN1C(=O)S/C(=C\c2cccc(Cl)c2)C1=O)NCCCn1ccnc1 | -51.2
CCS(=O)(=O)n1nc(-c2ccccc2)cc1N | 7.55
CN(C)C(=O)c1noc2cc([N+](=O)[O-])ccc12 | -12
CCN(CC(=O)NCc1cccs1)C(=O)c1ccc(S(=O)(=O)Nc2ccccc2)cc1 | -15.6
O=C(O)C1Cn2c(nc3c(c2=O)C2(CCCC2)Cc2ccccc2-3)S1 (centres unmarked) | 17.3
CC1=NN(C(=O)c2ccc(Cn3nc(C)c([N+](=O)[O-])c3C)cc2)C(O)(C(F)(F)F)C1 (centres unmarked) | -28.8
CN(C)C(=O)c1cn(-c2ccccc2)nc1-c1cc2ccccc2o1 | -10.3
CC1CCCCN1CCNC(=O)C1CCN(S(=O)(=O)c2cccc3nsnc23)CC1 (centres unmarked) | 2.44
O=C(Nc1ccc(F)c(Cl)c1)c1cccnc1 | -65.9
O=[N+]([O-])c1ccc2c(c1)ncn2-c1ccccc1 | -21.6
COc1cc(OC)cc(C(=O)N[C@H](C(=O)OCC(=O)Nc2cccc(F)c2)C(C)C)c1 | -5.55
O=S(=O)(Nc1cccnc1Cl)c1ccc2c(c1)OCCO2 | 15.4
COc1cccc(C2=CC(c3cccs3)n3nnnc3N2)c1 (centres unmarked) | 14.5
COc1ccc(-c2csc(NC(=O)c3cccc(N4C(=O)CCC4=O)c3)n2)cc1OC | -1.68
COc1ccc(C2c3c(ncn(CCN4CCOCC4)c3=N)Oc3ccc4ccccc4c32)cc1OC (centres unmarked) | -16.6
COc1ccc(Cn2c(=S)[nH]c3cc(C(=O)NCCCN4CCOCC4)ccc3c2=O)cc1 | 24.1
N#C/C(=C/c1ccc(-c2cc([N+](=O)[O-])ccc2Cl)o1)C(N)=O | 1.62
COCCn1nnnc1C(c1ccc(OC)cc1)N1CCN(C(=O)c2ccco2)CC1.Cl (centres unmarked) | -4.77
CCSc1nnc(-c2cccc(S(=O)(=O)N(CC)CC)c2)n1Cc1ccccc1 | -62.6
CC(C)n1cc(CN2CCCC(CO)(Cc3cccc(Cl)c3)C2)cn1 (centres unmarked) | -24
C=C(C)COc1ccc(-c2nc(N)ncc2-c2ccc(Br)cc2)c(O)c1 | 23.6

Structure (SMILES) | hERG current change (%, negative = inhibition) at 10uM [%]
COc1ccc(/C(=N\O)c2ncc(C(F)(F)F)cc2Cl)cc1 | -3.33
Cc1ccc2nc3c(c(C(=O)O)c2c1)CCC3 | 2.29
Cc1cccc(Oc2cnn(C(C)(C)C)c(=O)c2Cl)c1 | -10
CCN(CC)CCC(c1ccc2c(c1)OCO2)c1c(O)cc(OC)cc1OC (centres unmarked) | -73.4
Nc1nnc(SCC(=O)NCCOc2ccccc2)s1 | 4.23
Cc1cc(OCC(O)CN2CCN(c3ccccn3)CC2)cc(C)c1Cl.Cl (centres unmarked) | -0.237
CC1=CC(C)C2COC(c3ccc[n+](C)c3)C1C2C.[I-] (centres unmarked) | 14.3
CCCCn1c(N)c(N(CC(C)C)C(=O)c2ccc(-c3ccc(Cl)cc3)o2)c(=O)[nH]c1=O | 1.07
CNC(=O)c1c(NC(=O)c2ccc(S(=O)(=O)N3CCCCC3)cc2)sc2c1CCN(C(C)C)C2 | -65.8
Cc1c(CN2CCC(n3nccc3NC(=O)C3CC3)CC2)[nH]c2ccccc12 | -61
Cc1occc1-c1nnc(SCC(=O)Nc2nccs2)n1CCc1ccccc1 | -60.3
COC(=O)c1ccc(-c2nc(CN3CCC(C(=O)N4CCOCC4)CC3)c(C)o2)cc1 | -7.65
Cc1cccc(OCC(O)Cn2c(=N)n(CCN3CCCCC3)c3ccccc32)c1.Cl (centres unmarked) | -80.5
Cc1ccc(-c2c[n+](CC(=O)Nc3cc(=O)n(C)c(=O)n3C)c3n2CCC3)cc1.[Cl-] | -0.179
CCOc1ccc(OCC(=O)Nc2nccs2)cc1 | 19.8
CCOc1ccc(NS(=O)(=O)c2ccc(C(=O)N3CCN(C(C)=O)CC3)cc2)cc1 | 26.6
O=C(Nc1ccccc1Oc1cccnc1)C1CCCN(C/C=C/c2ccc(F)cc2)C1 (centres unmarked) | -76.9
Cn1c(-c2ccccc2)cnc1NCc1cc(Cl)ccc1O | 19.9
CCc1nnc(NC(=O)CCC(=O)NC2CCCC2)s1 | -3.36
CN(C)CCCN(C(=O)c1ccc(Br)s1)c1nc2cc3c(cc2s1)OCO3.Cl | -52
